Inconclusive results are not listed. Values without a mark were called inactive. Calls of active or inactive are those of the source. Unless noted, the call rests on the fitted dose curve.
Test: qHTS assay to identify small molecule agonists of the endoplasmic reticulum stress response signaling pathway - cell viability counter screen (AID 1159517);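 further: HeLa cells carrying an ER stress response element beta-lactamase reporter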
Details: ESRE-bla HeLa viability, CellTiter-Glo luminescence, 5 h; series mostly up to 61 µM; activity change, negative = cytotoxicity: at the top concentration
Procedure, shortened: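 Steps: seed 1,500 ESRE-bla HeLa cells per well; incubate overnight at 37 C, 5% CO2; add compounds in DMSO for 5 hr; run FRET substrate 2 hr RT; add CellTiter-Glo, wait 30 min, read luminescence.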
Further: nearly all actives have a fitted effect of over 50% in size.
On the % scale 0 is the no-effect control and ±100 the full control effect.

Row | SMILES | activity change, negative = cytotoxicity
1 | CN(Cc1cc(Br)cc(Br)c1N)C1CCCCC1 | -24.2%
2 | CCN1CCN(c2cc(-c3ccc(F)cc3)c3c(n2)CCCCCC3)CC1 | -9.4% [at 28.5 µM]
3 | CCCN(CCc1cccs1)[C@H]1CCc2c(O)cccc2C1 | -17.7%
4 | CC(=O)Oc1ccc(C2(c3ccc(OC(C)=O)cc3)C(=O)Nc3ccccc32)cc1 | -1.76%
5 | CC(C)(C)C1=CC(=O)C=C(C(C)(C)C)C1=O | -0.465%
6 | CCCCCCCC/C=C\CCCCCCCC(=O)NCc1ccc(O)c(OC)c1 | -8.61%
7 | C/C=C/C=N/NC(=O)c1ccncc1 | -7.22%
8 | CN(C)c1ccc(N=Nc2ccccc2C(=O)O)cc1 | 10.8%
9 | O=C1Nc2ccc(Cl)cc2[C@@](C#CC2CC2)(C(F)(F)F)O1 | -25.4%
10 | CCCCCCCC/C=C/CCCOC(C)=O | 6.39%
11 | O=S(=O)(O)CCCN1CCOCC1 | 5.44%
12 | CCN(CC)CCSC(=O)C(c1ccccc1)c1ccccc1 | 11.1%
13 | O=C(O)Cc1ccc(OCCNC[C@H](O)c2ccccc2)cc1 | -18.7%
14 | CC1(C)C(=O)N(Br)C(=O)N1Br | -4.65%
15 | CCC(C)(C)c1cc(O)c(C(C)(C)CC)cc1O | -8.71%
16 | c1cc(OCC2CO2)cc(OCC2CO2)c1 (stereo not given) | -17.3%
17 | COc1cccc(CCc2ccccc2OCC(CN(C)C)OC(=O)CCC(=O)O)c1 (stereo not given) | -13.4%
18 | CCCCNc1c(C(=O)OCC)c(C)nc2c1cnn2CC | 4.73%

Row | SMILES | activity change, negative = cytotoxicity
19 | Cc1cn[nH]c1 | 2.86%
20 | CC1CCCCN1CCCOC(=O)c1ccc(OC2CCCCC2)cc1 (stereo not given) | -12.2%
21 | NC1(c2ccc(-c3nc4ccn5c(=O)[nH]nc5c4cc3-c3ccccc3)cc2)CCC1 | -0.422%
22 | CCNc1nc(NC(C)CC)nc(OC)n1 (stereo not given) | -10.5%
23 | O=C(O)CCCCCCC(=O)O | 2.53% [at 78.8 µM]
24 | NCCCC(O)(P(=O)(O)O)P(=O)(O)O | 6.89%
25 | O=C(c1ccccc1)c1cc(Cl)ccc1O | -13.4%
26 | COC(=O)CC(C)CCC=C(C)C (stereo not given) | -25.5%
27 | c1cc2c3c(c1)ccc1cccc(c13)C2 | 0.147% [at 78.8 µM]
28 | O=C1NCCN1CCN1CCC(c2cn(-c3ccc(F)cc3)c3ccc(Cl)cc23)CC1 | -10.7%
29 | CC(=O)Oc1ccc(C2(c3ccc(OC(C)=O)cc3)Oc3ccccc3NC2=O)cc1 | 9.5%
30 | CCCCCCCCCCCC(=O)N(CC)CC | -11.9%
31 | CNC(=S)NN | -15.9%
32 | Cc1ccc(CCn2c3c(c4cc(Cl)ccc42)CN(C)CC3)cn1 | -21%
33 | N[C@@H](CSSC[C@H](N)C(=O)O)C(=O)O | 2.61% [at 0.628 µM]
34 | ClC/C=C\CCl | -2.01% [at 78.8 µM]
35 | C=CC(C)(CCC=C(C)C)OC(=O)/C=C/c1ccccc1 (stereo not given) | -16.4%

Test: qHTS assay to identify small molecule antagonists of the retinoid-related orphan receptor gamma (ROR-gamma) signaling pathway - cell viability counter screen (AID 1159520; active means well fitted cell-killing curve with a large enough effect in the repeat runs; further: potency means the concentration at half of the fitted maximal effect)
Details: Tet-on RORgamma CHO cells viability, ATP luminescence, 16 h; series mostly up to 92.4 µM; activity, negative = cytotoxicity: at the top concentration
Procedure, shortened: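 Tet-on ROR gamma CHO cells were given compounds for 2 hr, then doxycycline hyclate at 1 uM final, and incubated 16 hr at 37 C. Viability was measured as ATP content by CellTiter-Glo luminescence.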

Row | SMILES | activity, negative = cytotoxicity | Potency
36 | CN(Cc1cc(Br)cc(Br)c1N)C1CCCCC1 | -19.7% [at 42.5 µM] | 
37 | CCN1CCN(c2cc(-c3ccc(F)cc3)c3c(n2)CCCCCC3)CC1 | -5.78% [at 19 µM] | 
38 | CCCN(CCc1cccs1)[C@H]1CCc2c(O)cccc2C1 | -11.6% [at 42.5 µM] | 
39 | CC(=O)Oc1ccc(C2(c3ccc(OC(C)=O)cc3)C(=O)Nc3ccccc32)cc1 | -0.0831% [at 42.5 µM] | 
40 | CC(C)(C)C1=CC(=O)C=C(C(C)(C)C)C1=O | 4.81% | 
41 | CCCCCCCC/C=C\CCCCCCCC(=O)NCc1ccc(O)c(OC)c1 | 0.79% [at 42.5 µM] | 
42 | C/C=C/C=N/NC(=O)c1ccncc1 | -7.74% [at 42.5 µM] | 
43 | CN(C)c1ccc(N=Nc2ccccc2C(=O)O)cc1 |  | 13.7 µM (active)
44 | O=C1Nc2ccc(Cl)cc2[C@@](C#CC2CC2)(C(F)(F)F)O1 |  | 29.8 µM (active)
45 | CCCCCCCC/C=C/CCCOC(C)=O | 2.58% | 
46 | O=S(=O)(O)CCCN1CCOCC1 | 0.472% | 
47 | CCN(CC)CCSC(=O)C(c1ccccc1)c1ccccc1 | -1.19% [at 42.5 µM] | 
48 | O=C(O)Cc1ccc(OCCNC[C@H](O)c2ccccc2)cc1 | -0.0491% [at 42.5 µM] | 
49 | CC1(C)C(=O)N(Br)C(=O)N1Br | 9.73% | 
50 | CCC(C)(C)c1cc(O)c(C(C)(C)CC)cc1O |  | 24.3 µM (active)
51 | c1cc(OCC2CO2)cc(OCC2CO2)c1 (stereo not given) | -16.9% | 
52 | COc1cccc(CCc2ccccc2OCC(CN(C)C)OC(=O)CCC(=O)O)c1 (stereo not given) | -6.83% [at 42.5 µM] | 
53 | CCCCNc1c(C(=O)OCC)c(C)nc2c1cnn2CC | -5.86% [at 42.5 µM] | 

Row | SMILES | activity, negative = cytotoxicity | Potency
54 | Cc1cn[nH]c1 | 0.331% [at 42.5 µM] | 
55 | CC1CCCCN1CCCOC(=O)c1ccc(OC2CCCCC2)cc1 (stereo not given) | -6.82% [at 42.5 µM] | 
56 | NC1(c2ccc(-c3nc4ccn5c(=O)[nH]nc5c4cc3-c3ccccc3)cc2)CCC1 |  | 29.8 µM (active)
57 | CCNc1nc(NC(C)CC)nc(OC)n1 (stereo not given) | 5.52% | 
58 | O=C(O)CCCCCCC(=O)O | 2.1% | 
59 | NCCCC(O)(P(=O)(O)O)P(=O)(O)O | 5.67% [at 42.5 µM] | 
60 | O=C(c1ccccc1)c1cc(Cl)ccc1O | -16.5% | 
61 | COC(=O)CC(C)CCC=C(C)C (stereo not given) | 4.3% | 
62 | c1cc2c3c(c1)ccc1cccc(c13)C2 | -9.53% | 
63 | O=C1NCCN1CCN1CCC(c2cn(-c3ccc(F)cc3)c3ccc(Cl)cc23)CC1 | -9.76% [at 42.5 µM] | 
64 | CC(=O)Oc1ccc(C2(c3ccc(OC(C)=O)cc3)Oc3ccccc3NC2=O)cc1 | -15.1% [at 42.5 µM] | 
65 | CCCCCCCCCCCC(=O)N(CC)CC | -7.59% | 
66 | CNC(=S)NN | -20.5% | 
67 | Cc1ccc(CCn2c3c(c4cc(Cl)ccc42)CN(C)CC3)cn1 | -4.52% [at 42.5 µM] | 
68 | N[C@@H](CSSC[C@H](N)C(=O)O)C(=O)O | 0.408% [at 0.349 µM] | 
69 | ClC/C=C\CCl | 0.116% | 
70 | C=CC(C)(CCC=C(C)C)OC(=O)/C=C/c1ccccc1 (stereo not given) | 0.527% | 

— PubChem BioAssay (Tox21)
